E coli growth-1 = E. coli V3065 growth inhibition, primary screen, counter-screen for AddAB inhibitor project, absorbance, OD600; 18 h; inhibition, % at 11.9 µM; actives 0.27% (n = 330,000);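 active = inhibition above the campaign's mean inhibition across all tested compounds plus 3 SD, cut at about 9.9% in these data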;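 note: uninfected addAB+ strain grown without phage in ampicillin broth; 0% = DMSO wells and 100% = ciprofloxacin 0.95 µg/ml wells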
phage Ecoli inh = growth loss of phage-infected E. coli, primary screen, RecBCD inhibitor project, absorbance, with phage, HTS; inhibition, % at 11.9 µM; actives 0.26% (n = 360,000); AID 651602, 2012; in the data active = inhibition above about 11%
E coli growth-2 = E. coli growth inhibition, primary screen, OD600 | actives 0.21% (n = 330,000) | OD600 absorbance (test concentration not listed) | AID 1053175, 2014 | Escherichia coli growth, 23 h; stronger effect = lower value;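 active = OD600 absorbance below the run mean of sample wells minus 3.6 SD, in any replicate, cut at about 0.56 in these data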
Tat transport = E. coli Tat export inhibitors, primary screen, MC4100, TorA-mCherry reporter, fluorescence, single point; inhibition, % at 10 µM; actives 0.036% (n = 340,000);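 active = mean replicate inhibition at least 50% and at least half of replicates individually reaching 50%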;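 note: exported cargo escapes ClpAP degradation while cytoplasmic cargo is degraded and loses fluorescence; 0% = median of neutral control wells and 100% = median of NaSCN control wells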
AddAB inh = growth inhibition of E. coli expressing H. pylori AddAB, primary screen, AddAB inhibitor project, absorbance. inhibition, % at 11.9 µM. actives 0.29% (n = 330,000). AID 435030, 2010; in the data active = inhibition above about 12%;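 note: 0% = vehicle wells of infected cells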
AddAB confirm = growth loss of phage-infected E. coli expressing H. pylori AddAB, confirmation, AddAB inhibitor project, absorbance, E. coli V3065, T4 phage, triplicate; shares compounds with AddAB inh; OD; T4 phage with gene 2 nonsense mutations; AID 488942, 2010; inhibition, % at 11.9 µM; actives 64% (n = 880);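 active = mean inhibition above a set limit taken from the earlier primary screen, cut at about 13% in these data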;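 note: higher means less bacterial growth since AddAB block lets phage replicate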
RecBCD counter = growth loss of RecBCD+ E. coli with mutant T4 phage, counter-screen for AddAB inhibitor project, absorbance, V66 E. coli. shares compounds with AddAB inh. OD growth. inhibition, % at 11.9 µM. actives 73% (n = 880);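 active = mean inhibition above the mean of solvent-only control wells plus 3 SD, cut at about 4% in these data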;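 note: optical density read after an 18 h incubation at 37 °C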
Bact viability = bacterial viability inhibition counter-screen, confirmation, counter-screen for AddAB inhibitor project, absorbance | shares compounds with AddAB inh | absorbance (AddAB counterscreen) | inhibition, % at 11.9 µM | actives 35% (n = 880) | AID 488956, 2010; in the data active = inhibition above about 25%
RecBCD conf = growth loss of phage-infected RecBCD+ E. coli, confirmation, RecBCD inhibitor project, absorbance, E. coli V66, T4 gene 2 phage; shares compounds with phage Ecoli inh; inhibition, % at 11.9 µM; actives 45% (n = 890); E. coli V66 + T4 2- phage, growth OD;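 active = mean inhibition over triplicates exceeding the hit threshold derived in the original primary screen, cut at about 11% in these data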
Ecoli viability = E. coli viability inhibition, counter-screen for RecBCD inhibitor project, absorbance, high throughput. shares compounds with phage Ecoli inh. absorbance (OD) growth. inhibition, % at 11.9 µM. actives 29% (n = 890). AID 651983, 2013; in the data active = inhibition above about 20%;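 note: E. coli strain V66 grown with compound alone and no phage infection; 0% = bacteria with DMSO vehicle only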
AddAB phage OD = growth loss of phage-infected AddAB-carrying E. coli, confirmation, counter-screen for RecBCD inhibitor project, absorbance, E. coli V3065, T4 phage. E. coli expressing H. pylori AddAB + T4 phage, OD growth; gene 2 mutant T4, recBCD-deleted host. actives 45% (n = 890). shares compounds with phage Ecoli inh. AID 651984, 2013. inhibition, % at 11.9 µM;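 active = mean inhibition above the solvent-only control wells' mean plus 3 SD, cut at about 22% in these data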;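 note: higher means less bacterial growth from phage killing when AddAB is blocked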
Starred values were filed as active, the others as inactive. A selection: hits, their analogues and other compounds. The true share with any hit is near 0.5%.

CC(=NNC(=O)C1CCN(S(=O)(=O)c2ccc(C)cc2)CC1)c1cccc([N+](=O)[O-])c1 was read as E coli growth-2 0.702.
CCn1cc(C(=O)O)c(=O)c2cc(F)c(N3CCN(C(=O)Nc4ccccc4)CC3)cc21 was read as E coli growth-1 100.7*, phage Ecoli inh 96.8*, E coli growth-2 0.051*, Tat transport 24.3, AddAB inh 101.4*, AddAB confirm 102.9*, RecBCD counter 101.5*, Bact viability 102.4*, RecBCD conf 99.7*, Ecoli viability 101.8* and AddAB phage OD 99.0*.
Screening CN1CCN(c2c(F)cc3c(=O)c(C(=O)O)cn4c3c2OCN4C)CC1 returned E coli growth-1 98.7*, phage Ecoli inh 99.1*, E coli growth-2 0.07*, Tat transport 138.5*, AddAB inh 98.6*, AddAB confirm 100.8*, RecBCD counter 100.2*, Bact viability 100.8*, RecBCD conf 102.0*, Ecoli viability 102.5* and AddAB phage OD 102.6*.
Screening O=[N+]([O-])c1cccc(-n2cccc2C=NNc2nc(N3CCCCC3)nc(N3CCCCC3)n2)c1 returned E coli growth-2 0.744.
O=C(COc1ccc2ccccc2c1)NCC(=O)NN=Cc1ccco1 was read as E coli growth-2 0.732.
For COc1c(F)c(F)cc2c(=O)c(C(=O)O)cn(C3CC3)c12 the results were E coli growth-1 98.0*, phage Ecoli inh 94.9*, E coli growth-2 0.05*, Tat transport 67.6*, AddAB inh 97.8*, AddAB confirm 98.2*, RecBCD counter 98.8*, Bact viability 102.3*, RecBCD conf 98.5*, Ecoli viability 98.7* and AddAB phage OD 98.3*.
For O=c1nc(N/N=C/c2ccccn2)cn[nH]1 the results were E coli growth-1 29.2*, phage Ecoli inh 31.2*, Tat transport -25.6, AddAB inh 28.8*, AddAB confirm 30.5*, RecBCD counter 31.3*, Bact viability 24.2, RecBCD conf 23.7*, Ecoli viability 32.4* and AddAB phage OD 31.1*.
`COc1ccc(C=NNc2nnc(Cc3ccc(OC)c(OC)c3)c(=O)[nH]2)cc1OC` gave E coli growth-2 0.677.
CC[C@H]1OC(=O)[C@H](C)[C@@H](O[C@H]2C[C@@](C)(OC)[C@@H](O)[C@H](C)O2)[C@H](C)[C@@H](O[C@@H]2O[C@H](C)C[C@H](N(C)C)[C@H]2O)[C@](C)(O)C[C@@H](C)CN(C)[C@H](C)[C@@H](O)[C@]1(C)O was read as E coli growth-1 100.9*, phage Ecoli inh 100.8*, Tat transport 121.2*, AddAB inh 99.8*, AddAB confirm 99.2*, RecBCD counter 100.7*, Bact viability 102.1*, RecBCD conf 102.7*, Ecoli viability 104.2* and AddAB phage OD 103.8*.
Screening N#C/C(=C\c1ccc([N+](=O)[O-])o1)c1nc2ccccc2[nH]1 returned E coli growth-1 16.6*, phage Ecoli inh 13.0*, E coli growth-2 0.614, AddAB inh 93.5*, AddAB confirm 100.1*, RecBCD counter 16.0*, Bact viability 94.3*, RecBCD conf 11.4*, Ecoli viability 11.9 and AddAB phage OD 76.5*.
`Oc1c(N=Nc2ccccn2)ccc2ccccc12` gave E coli growth-1 18.0*, phage Ecoli inh 18.0*, E coli growth-2 0.754, Tat transport 2.1, AddAB inh 19.6*, AddAB confirm 21.3*, RecBCD counter 17.4*, Bact viability 18.1, RecBCD conf 11.8*, Ecoli viability 12.8 and AddAB phage OD 26.3*.
For C[C@H]1COc2c(N3CCN(C)CC3)c(F)cc3c(=O)c(C(=O)O)cn1c23 the results were E coli growth-1 99.0*, phage Ecoli inh 99.7*, Tat transport 147.8*, AddAB inh 98.3*, AddAB confirm 102.1*, RecBCD counter 101.0*, Bact viability 101.8*, RecBCD conf 104.2*, Ecoli viability 105.7* and AddAB phage OD 105.5*.
Screening O=[N+]([O-])c1cc(F)c2cccnc2c1O returned E coli growth-1 54.0*, phage Ecoli inh 39.5*, E coli growth-2 0.0825*, Tat transport -19.2, AddAB inh 53.0*, AddAB confirm 50.1*, RecBCD counter 48.6*, Bact viability 41.0*, RecBCD conf 53.3*, Ecoli viability 52.9* and AddAB phage OD 48.5*.
For CN1CCN(C(=O)C2=CC(c3coc4ccccc4c3=O)CC(OCCCCO)O2)CC1 (stereo unspecified) the results were E coli growth-2 0.67.
Screening O=c1c2ccccc2nc(N/N=C/c2ccc(O)cc2)n1O returned E coli growth-1 1.5, phage Ecoli inh 2.2, Tat transport -5.1 and AddAB inh 1.9.
Screening Cc1cc(-c2n[nH]c(=S)n2N=C/C=C/c2ccccc2)n[nH]1 returned E coli growth-2 0.691.
Screening C=CCNC(=S)N/N=C(\C)c1ccccn1 returned E coli growth-1 29.8*, phage Ecoli inh 38.0*, Tat transport -4.9, AddAB inh 31.0*, AddAB confirm 31.2*, RecBCD counter 28.7*, Bact viability 25.5*, RecBCD conf 27.2*, Ecoli viability 33.8* and AddAB phage OD 32.0*.
